For 94 compounds, activity, negative = inhibition and AC50 results are on record in PubChem BioAssay AID1851 (National Center for Advancing Translational Sciences (NCATS), 2009).

SMILES strings stand for the structures. In all, about 16,000 compounds went through this assay and about 5,700 (36%) were called active. Roughly 24% stayed inconclusive and do not appear here. The list shows a part of the results. Values without a mark were called inactive. The call rests on the fitted dose curve; in most records, active means well fitted curve in the direction sought with a large enough effect; inconclusive means small, poorly fitted or top-dose-only effect, or effect the other way; inactive means no such curve, though single readings can be large or run the other way.
On the % scale 0 is the no-effect control and ±100 the full control effect.

In the experiment the target is Cytochrome P450 1A2 (Homo sapiens) (UniProt P05177). Description: Cytochrome panel assay with activity outcomes. The following applies: recombinant CYP, pro-luciferin dealkylation, luminescence, p450-cyp1a2; series mostly up to 57.1 µM.
Chain of Cytochrome P450 1A2 (Homo sapiens) (P05177 whole entry, looked up): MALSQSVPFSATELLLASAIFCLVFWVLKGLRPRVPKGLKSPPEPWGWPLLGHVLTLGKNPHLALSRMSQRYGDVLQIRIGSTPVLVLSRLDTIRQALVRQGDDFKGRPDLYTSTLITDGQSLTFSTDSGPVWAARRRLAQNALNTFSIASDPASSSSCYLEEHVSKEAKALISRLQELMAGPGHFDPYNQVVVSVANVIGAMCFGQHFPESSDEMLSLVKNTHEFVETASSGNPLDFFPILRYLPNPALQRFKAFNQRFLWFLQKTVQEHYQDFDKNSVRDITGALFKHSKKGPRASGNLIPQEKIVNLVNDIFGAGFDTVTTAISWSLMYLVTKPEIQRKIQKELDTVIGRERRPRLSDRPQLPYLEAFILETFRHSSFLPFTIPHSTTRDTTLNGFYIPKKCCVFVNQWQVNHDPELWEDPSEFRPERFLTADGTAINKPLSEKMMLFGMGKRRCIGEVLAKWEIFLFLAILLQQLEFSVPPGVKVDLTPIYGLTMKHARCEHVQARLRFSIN
Consider `CC(C)(C)c1ccc(OC(=O)Nc2ccc(O)c(C(=O)O)c2)cc1`, for which the activity, negative = inhibition is 6.5% [at 2.29 µM].
As usually defined, the AC50 is the concentration giving half of the maximal activity seen. For `COc1cc(/C=N/O)cc(Br)c1OCc1cccc(Cl)c1`, the AC50 was 0.631 µM (active).
Consider `CC(C)C12CC[C@@]3(CC[C@H]4[C@@](C)(CCC[C@]4(C)C(=O)O)[C@@H]3C1)[C@@H](CN)C2`, for which the activity, negative = inhibition is -4.02% [at 11.4 µM].
As for `CC12CS(=O)(=O)CC1SC(=S)N2c1ccccn1` (centres undefined), the AC50 result was “inactive”.
On to `Cc1c2cccc(Sc3ccccc3)c2c2c3c(cccc13)[S+](c1ccccc1)C2` (centres undefined), for which the activity, negative = inhibition was -17.3% [at 2.29 µM].
Take `CNc1cc(NS(=O)(=O)c2ccc(N)cc2)nc(NC)n1`: the AC50 result is “inactive”.
In the case of `CC(=O)c1cn(CCCCCCCCCCn2cc(C(C)=O)c(=O)[nH]c2=O)c(=O)[nH]c1=O`, the AC50 entry is “inactive”.
Turning to `O=C(Nc1ccccc1[N+](=O)[O-])C1C(c2ccccc2)=C1c1ccccc1`, the AC50 entry is “inactive”.
Consider `COc1ccc(-c2nc(NC(=O)c3ccccc3)sc2-c2ccc([N+](=O)[O-])cc2)cc1`, for which the AC50 result is “inactive”.
Turning to `COCC(=O)N1CCC2(CC1)CN(c1ccccn1)C2`, the AC50 result was “inactive”.
Regarding `COc1ccc(COC(=O)N/N=C2/C[C@@H](O)[C@@H](O)[C@@H]3[C@@H]4C(=O)N(C(C)(C)C)C(=O)[C@H]4CC[C@@H]23)cc1`, the activity, negative = inhibition is -55.1% [at 11.4 µM].
Consider `O=C1OC(OC2CCCCC2)(c2ccccc2)c2ccccc21` (centres undefined), for which the AC50 entry is “inactive”.
Regarding `Cc1cc(NC(=O)c2ccco2)ccc1-n1cnnn1`, the AC50 was 14.1 µM (active).
For the compound `COc1ccc(CCNC(=O)CCN2C(=O)C(C)Oc3ccc(C)cc32)cc1OC` (centres undefined), the AC50 result was “inactive”.
`Cc1ncc([N+](=O)[O-])n1CC(C)O` (centres undefined): the AC50 entry was “inactive”.
Consider `CN(C)CCCO[C@H]1[C@@H]2OC(C)(C)O[C@@H]2O[C@@H]1[C@H](O)CO`, for which the AC50 result is “inactive”.
For `CCCCN=C1N/C(=C\c2ccco2)C(=O)N1c1ccccc1`, the AC50 was 2 µM (active).
In the case of `Cc1c(Cl)cccc1NC(=O)C[C@H]1Sc2ccccc2NC1=O`, the activity, negative = inhibition is -23.2% [at 2.29 µM].
Turning to `CC(C)C[C@H](NC(=O)[C@@H](O)[C@@H](N)Cc1ccccc1)C(=O)O`, the AC50 entry is “inactive”.
In the case of `O=C(COc1ccccc1)Nc1ccc(-c2nnc(-c3ccco3)o2)cc1`, the AC50 result was “inactive”.
Regarding `O=C(O)CCC(=O)N1CCN(c2ccccn2)CC1`, the AC50 result was “inactive”.
`CC1(CC(=O)O)O[C@H]2CCCCC[C@H]2O1` (stereo partly drawn) (tested in a mixture with another compound): the activity, negative = inhibition is -0.0273% [at 11.4 µM].
Regarding `O=C(NCCc1ccccn1)c1cc(C(=O)C2CCCCC2)c[nH]1`, the AC50 is 14.1 µM (active).
In the case of `CC(=O)OC[C@@H]1O[C@H](CCO/N=C\[C@@H](C)[C@H](OCc2ccccc2)C(C)C)C=C[C@@H]1OC(C)=O`, the activity, negative = inhibition is 9.09% [at 11.4 µM].
Regarding `CN(CC(=O)O/N=C(\N)c1ccccn1)S(=O)(=O)c1ccccc1`, the AC50 result was “inactive”.
As for `CN(CCCNC(=O)C1CCC(=O)N1Cc1ccccc1Cl)c1ccccc1` (centres undefined), the AC50 entry is “inactive”.
On to `O=C1c2ccccc2C(=O)N1CC1c2ccccc2CCN1S(=O)(=O)c1ccccc1` (centres undefined), for which the AC50 entry was “inactive”.
The same measure, in the same setting: with `CCCNS(=O)(=O)c1ccc(OCC(=O)OC)cc1` the entry was “inactive”; with `N#CCSc1nc(N)c(C#N)c(C2CCCCC2)c1C#N`, 10 µM (active).
As for `COc1ccc(-n2c(=O)c(CCc3ccccc3)nc3cnc(N4CCN(C)CC4)nc32)cc1`, the AC50 entry was “inactive”.
With `C/C(=N\NC(=O)CSCc1ccc(Cl)cc1)c1ccc2c(c1)OCCO2`, the AC50 is 7.94 µM (active).
The same measure, in the same setting: with `Cc1ccc(N2C(=O)CC(c3ccsc3)C3=C2CC(C)(C)CC3=O)cc1` (centres undefined) the entry was “inactive”; with `CN1C(=O)C(CC(N)=O)N(NC(=O)c2ccc(Cl)cc2)C1=S` (centres undefined), “inactive”; with `CCCCc1c2ccccc2nc2[nH]c3ccccc3c12`, 0.2 µM (active).
On the same count and under the same terms, with `Cc1ccc(S(=O)(=O)N[C@H](C(=O)N2CCC(C(=O)NCC(=O)O)CC2)C(C)C)cc1` the entry was “inactive”.
Regarding `COc1ccccc1CNc1ncncc1-c1ccoc1`, the AC50 was 1.26 µM (active).
On the same count and under the same terms, the same measure for `NCCCCCc1nnc(SCc2ccc(Cl)cc2Cl)o1`: 11.2 µM (active); for `CC(C)(C)c1cc(C(=O)O)c(CN2CCCCC2)o1`: “inactive”.
Regarding `O=C(N/N=C\c1ccc(Sc2ccccn2)o1)c1cccc(Br)c1`, the AC50 is 15.8 µM (active).
The same measure, in the same setting: the same measure for `Cc1cc(OC(=O)c2ccccc2Cl)cc(=O)n1C`: 3.55 µM (active).
In the case of `O=[N+]([O-])c1nccn1C[C@H](O)CN1CCCCC1`, the activity, negative = inhibition was 4.83% [at 11.4 µM].
With `c1ccc(Cc2nnc(Sc3ccccc3)c3ccccc23)cc1`, the AC50 is 17.8 µM (active).
As to `CCCC[P+](CCCC)(CCCC)Cc1ccc(NC(=O)[C@@H](Cc2ccc3ccccc3c2)NC(=NC2CCCCC2)NC2CCCCC2)cc1`, the AC50 was 31.6 µM (active).
As to `O=C(O)C1=CCNCC1`, the AC50 entry was “inactive”.
`CCc1sc(-c2c(C#N)c(N)nc3c2CCCCCC3)cc1[N+](=O)[O-]`: the AC50 is 2 µM (active).
The same measure, in the same setting: with `COCCn1c(=O)c(-c2cccc(C#N)c2)nc2cnc(N3CCNCC3)nc21` the figure was 10 µM (active).
In the case of `COc1ccc(-c2cc(-c3cc(F)ccc3O)[nH]n2)cc1OC`, the AC50 is 6.31 µM (active).
Consider `COc1ccc(NC(=O)c2cc(C(C)C)on2)cc1OC`, for which the AC50 was 15.8 µM (active).
Same read-out and setting: with `O=C(CCNc1cccc(Cl)c1)c1cccs1` the figure was 10 µM (active); with `Cc1nn(C)c(Cl)c1NC(=O)OCc1ccc(Cl)cc1Cl`, 5.01 µM (active).
For the compound `CC(=O)Nc1ccccc1C(=O)C(=O)O`, the AC50 entry is “inactive”.
For the compound `COc1cccc(C(=O)Nc2nc3c(s2)CN(C)CC3)c1`, the AC50 is 12.6 µM (active).
For the compound `CO[C@H]1COC(=O)CCC[C@@H](C)[C@H](OC)COC(=O)[C@@H](C)NC(=O)C/C=C\[C@@H]1C`, the activity, negative = inhibition was 3.63% [at 11.4 µM].
For the compound `C[C@@H](CCc1ccccc1)NC[C@H](O)c1ccc(O)c(C(N)=O)c1`, the activity, negative = inhibition was -17.9% [at 25.6 µM].
Turning to `COc1ccc(C(=O)Nc2ccc(OCC(F)(F)C(F)F)c(C(F)(F)F)c2)cc1OC`, the AC50 entry is “inactive”.
Same read-out and setting: with `S=C(Nc1ccccc1)Nc1nccs1` the figure was 0.794 µM (active); with `COc1ccc(-c2nc3ccccc3c(=O)n2N)cc1`, 25.1 µM (active); with `CN(C)C(=O)c1ccc(-c2ccc3ncnc(N4CCOCC4)c3c2)cc1`, “inactive”.
For `Cc1ccc(S(=O)(=O)NCc2ccccc2)cc1`, the AC50 was 0.501 µM (active).
For the compound `CCC(C#CCN1CCCCC1)(CC)OCCC#N`, the AC50 result was “inactive”.
The same measure, in the same setting: the same measure for `N#CC(=C1CCCC1)c1nc(-c2ccccc2)cs1`: 0.631 µM (active); for `O=C(c1ccccc1NS(=O)(=O)c1cccc([N+](=O)[O-])c1)N1CCOCC1`: “inactive”.
As to `CSc1nc(N)nc(-c2cccs2)c1C#N`, the half-maximal activity concentration (AC50) is 2 µM (active).
In the case of `CCOc1ccc(N=C2NC(=O)C(CC(=O)O)S2)cc1` (centres undefined), the AC50 entry is “inactive”.
As to `COC(=O)[C@H]1C[C@@H]1[C@H](NC(=O)c1ccccc1)c1ccccc1`, the concentration at half-maximal activity (AC50) is 15.8 µM (active).
Same read-out and setting: with `COc1ccc2oc(=O)c(NC(=O)C3CCCCC3)cc2c1` the figure was 2.51 µM (active); with `Cc1oc(-c2ccccc2F)nc1CS(=O)(=O)CC(=O)NCCCN(C)C1CCCCC1`, “inactive”.
Still for that read-out and setting: with `CC(NC(=O)CSc1nc(=O)cc(N)n1CCc1ccccc1)c1ccccc1` (centres undefined) the entry was “inactive”.
For the compound `CCc1ccccc1NC(=O)c1ccc(F)c(S(=O)(=O)N2CCC(C(N)=O)CC2)c1`, the AC50 result was “inactive”.
The same measure, in the same setting: the same measure for `Cc1cc(C)c(C)c(S(=O)(=O)ON2C(=O)c3ccccc3C2=O)c1C`: 28.2 µM (active); for `Cc1ccc2c(c1)C1(SCCS1)C(=O)N2`: 0.891 µM (active); for `O=[N+]([O-])c1ccc(N/N=C\c2cccn2-c2ccccc2)nc1`: 3.55 µM (active).
Take `Cc1nc2cnc(Nc3ccccc3)nc2n(CCC#N)c1=O`: the concentration at half-maximal activity (AC50) is 0.631 µM (active).
Turning to `O=C(NCc1ccccc1Cl)C1CCN(S(=O)(=O)N2CCC3(CC2)OCCO3)CC1`, the AC50 result is “inactive”.
For the compound `Nc1nc2ncc(CNc3ccc(C(=O)N[C@@H](CCC(=O)O)C(=O)O)cc3)nc2c(=O)[nH]1`, the AC50 result is “inactive”.
Regarding `CC1=C/C(=N/O)C([C@H]2C=C(C)CC(C)(C)[C@@H]2O)C(C)(C)C1` (some centres undefined), the activity, negative = inhibition was -5.85% [at 11.4 µM].
Regarding `O=C(CSc1nnc2sc3ccccc3n12)NCc1ccco1`, the AC50 is 10 µM (active).
As to `Cc1ccc(NC(=O)NNC(=O)Cn2nc(-c3ccccc3)c(-c3ccccc3)c(C#N)c2=O)cc1`, the AC50 entry is “inactive”.
Same read-out and setting: with `CNc1ncnc2ccc(-c3ccccc3OC)cc12` the figure was 2.51 µM (active); with `COc1ccccc1-c1ccc2ncnc(Nc3ccccc3)c2c1`, 2.51 µM (active); with `CNC(C)c1cc(OC)ccc1OC` (centres undefined), “inactive”.
As to `CC(C)OCCCN1CN(S(=O)(=O)c2cccc(Cl)c2)c2nc3ccccc3nc21`, the AC50 was 14.1 µM (active).
For `CC(=O)OC[C@H]1O[C@@H](O/N=C(\C)CCN2CCc3nc(-c4ccccc4)c(-c4ccccc4)cc3C2)[C@H](OC(C)=O)[C@@H](OC(C)=O)[C@H]1OC(C)=O`, the activity, negative = inhibition was -0.893% [at 11.4 µM].
`OC[C@@H]1O[C@@H](O)[C@H](N=Cc2ccc3c(c2)OCO3)[C@@H](O)[C@@H]1O`: the activity, negative = inhibition is -24.4% [at 2.29 µM].
In the case of `Cc1cccc([C@@H]2CN(C)CCc3c2cc(O)c(O)c3Cl)c1`, the AC50 result is “inactive”.
For the compound `COc1ccc(C(=O)N2CCC[C@@]3(CCN(C(=O)Nc4cccc(C#N)c4)C3)C2)cc1`, the AC50 entry was “inactive”.
For `O=C1CN=C(Nc2ccccc2)N1Cc1cccs1`, the AC50 was 12.6 µM (active).
As for `NC(=O)CC(c1ccccc1)c1ccco1` (centres undefined), the AC50 entry is “inactive”.
The same measure, in the same setting: with `O=c1c(-c2ccc(Cl)cc2)nc2cnc(N3CCNCC3)nc2n1Cc1cccs1` the figure was 12.6 µM (active).
Turning to `N#C/C(=C\Nc1ccccn1)C(=O)C1CC1`, the AC50 was 1.26 µM (active).
Still for that read-out and setting: the same measure for `COc1ccc(NC(=O)c2cc3n(n2)C(C(F)(F)F)CC(c2ccc4c(c2)OCO4)N3)cc1OC` (centres undefined): “inactive”.
For the compound `CCOc1ccc(-n2c(SCC(=O)Nc3ccccc3C)n[nH]c2=O)cc1`, the AC50 result is “inactive”.
Take `CN1CCN(c2ncc3ncc(=O)n(C[C@H]4CCCO4)c3n2)CC1`: the AC50 was 10 µM (active).
As to `CCOC(=O)C(=Cc1ccc(F)cc1)C(=O)OCC`, the AC50 is 25.1 µM (active).
